Bioassay records from PubChem.
YB-1 expr inh – YB-1 expression inhibition; U2OS, qRT-PCR YB-1 vs CDIP delta delta Cp, 16 h; stronger effect = higher value; zero = DMSO, each unit about twofold; delta delta Cp (YB-1 minus CDIP) (no concentration beside the values); hit rate 0.37% among 30,000; AID 434959;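 active means delta delta Cp rounded down to an integer at or above 3, about 3 SD of DMSO wells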;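 further: higher means less YB-1 transcript or more CDIP transcript relative to DMSO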
ROS inducer – inducers of reactive oxygen species in cancer cells; U2OS ROS induction, H2DCF-DA fluorescence; ROS induction (% of piperlongumine), % at 10 µM; hit rate 2% among 46,000; AID 624156; in the data active means ROS induction above about 79%, passing the limit was not always enough;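 further: 0% = DMSO vehicle median and 100% = reference compound median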
Numbers without * were called inactive; / = no result given. Most compounds without a hit are left out; they make up all but 2.1% or so of the library.

SMILES	YB-1 expr inh	ROS inducer
C[C@@H]1CCCCO[C@@H](CN(C)C(=O)Nc2cccc3ccccc23)[C@@H](C)CN([C@H](C)CO)C(=O)c2cc(NC(=O)C3CCCCC3)ccc2O1	-0.032	134*
Cc1oc2cc(OC(C)C)ccc2c(=O)c1-c1ccc2c(c1)OCCO2	6.9*	18
Cn1c2c(c(=O)n(C)c1=O)CN(C1CCCC1)CN2	4*	-16
Fc1ccc(-c2csc(N3CCN(C/C=C\c4ccccc4)CC3)n2)cc1	/	7
c1ccc(Oc2ncnc3sc4c(c23)CCCC4)cc1	/	6
C[C@@H]1CCCCO[C@@H](CN(C)C(=O)CCCN(C)C)[C@@H](C)CN([C@H](C)CO)C(=O)c2cc(NC(=O)c3ccccc3)ccc2O1	9.6*	13
O=C(NCc1ccccn1)c1cc(-c2ccccc2)on1	/	-7
C[C@@H]1CCCCO[C@@H](CN(C)C(=O)C2CCCCC2)[C@@H](C)CN([C@H](C)CO)C(=O)c2cc(NS(C)(=O)=O)ccc2O1	0.42	91*
CCOC(=O)c1cnc(N2CCOCC2)nc1N	-0.18	29
Cc1ccc(C(=O)OCC2OC(O)C(O)C2OC(=O)c2ccc(C)cc2)cc1 (stereo not drawn)	/	-8
O=C(NCc1ccccn1)C(c1ccccc1)c1ccccc1	/	3
Cc1ccc(S[C@]2(C(=O)NCCCN(C)C)CC(=O)N(C3CCCCC3)[C@@H]2c2ccc(CO)cc2I)cc1	-0.051	6
NC(=O)c1c(NC(=O)c2cnn3c(C(F)F)cc(-c4ccccc4)nc23)sc2c1CCC2	/	12
Cc1ccc(SCc2cc(=O)[nH]c(Nc3nc(C)c4ccccc4n3)n2)cc1	/	-14
Cc1ccc(C(=O)Nc2ccccc2C(=O)N2CCN(c3ccccc3)CC2)cc1S(=O)(=O)N1CCCCC1	/	144*
COCCOC(=O)N1C(=O)[C@@]2(c3cc(C#CCNC(N)=O)ccc31)[C@H](C(=O)N1CCc3cc(OC)c(OC)cc3C1)[C@H]1C(=O)O[C@H](c3ccccc3)[C@H](c3ccccc3)N1[C@@H]2c1ccccc1OCCO	-0.2	0
Cc1ccc(-c2cn3c4ccccc4nc3n2CCN2CCOCC2)cc1	/	36
COc1ccc(CN(C)C[C@@H]2Oc3ccc(NS(=O)(=O)c4cn(C)cn4)cc3CC(=O)N([C@H](C)CO)C[C@H]2C)cc1	0.06	95*
Cc1noc(C)c1NC(=O)Nc1ccc2c(c1)CC(=O)N([C@H](C)CO)C[C@@H](C)[C@@H](CN(C)S(=O)(=O)c1cccs1)O2	-0.24	106*
Cc1nn(CCCC(=O)N(C)Cc2ccccc2)c(=O)c2cc3sccc3n12	/	2
C[C@@H]1CCCCO[C@@H](CN(C)C(=O)CCCN(C)C)[C@@H](C)CN([C@H](C)CO)C(=O)c2cc(NS(C)(=O)=O)ccc2O1	9.7*	-8
COc1cc(CO)ccc1OCC(=O)Nc1ccc(C)cc1	/	122*
C[C@H](CO)N1C[C@H](C)[C@@H](CN(C)Cc2ccc(-c3ccccc3)cc2)Oc2ccc(NC(=O)c3ccncc3)cc2C1=O	-0.15	19
C[C@@H]1CCCCO[C@H](CN(C)C(=O)CCCN(C)C)[C@@H](C)CN([C@H](C)CO)C(=O)c2cc(NC(=O)Nc3ccccc3)ccc2O1	-0.42	22
CC(C)NC(=O)Nc1ccc2c(c1)CC(=O)N([C@@H](C)CO)C[C@H](C)[C@H](CN(C)Cc1ccncc1)O2	0.11	11
SMILES	YB-1 expr inh	ROS inducer
COc1ccc([Si](C)(C)[C@H]2[C@H](CCn3cc(CCO)nn3)O[C@@]3(C(=O)N(Cc4ccc(N5CCOC5=O)cc4)c4ccccc43)[C@@H]2C)cc1	0.13	145*
Cc1cc(C)c2nc(NC3=NC(c4ccccc4)CC(=O)N3)nc(C)c2c1 (stereo not drawn)	/	114*
COc1ccc(C2=NN(C(=O)CSCc3ccco3)C(c3cccc(OC)c3OC)C2)cc1 (stereo not drawn)	/	69
CCc1nc2sc3c(NCCc4ccccc4)ncnc3c2c2c1CCCC2	/	-5
COc1ccc(OC)c2c1CC(C)(C)n1c(-c3ccc(Cl)cc3)nnc1-2	/	-5
CCOC(=O)c1c(CSc2nc(C)ccc2C#N)oc2ccc(OC(C)=O)cc12	-0.55	154*
C[C@H](CO)N1C[C@H](C)[C@H](CN(C)S(=O)(=O)c2ccc(F)cc2)Oc2ccc(NC(=O)Nc3ccc(F)cc3)cc2CC1=O	0.76	-4
CCOC(=O)CCCn1c(=O)c2cccn2c2ccccc21	/	1
Cc1ccc(S(=O)(=O)N(C)CC(=O)Nc2cc(Cl)ccc2Oc2ccccc2)cc1	/	90*
O=C(COc1ccccc1)Nc1cccc(C(F)(F)F)c1	/	13
CCOC(=O)c1oc2cc(O)c(CC)cc2c(=O)c1-c1ccc2c(c1)OCCO2	/	36
COCCOC(=O)N1C(=O)[C@@]2(c3ccccc31)[C@H](C(=O)N1CCc3cc(OC)c(OC)cc3C1)[C@H]1C(=O)O[C@H](c3ccccc3)[C@H](c3ccccc3)N1[C@@H]2c1ccccc1OCCO	0.66	121*
O=C(NC1Cc2ccccc2C1)c1ccc(Oc2cc(Cl)cc(Cl)c2)o1	/	15
C[C@H]1CN([C@@H](C)CO)C(=O)Cc2cc(NS(=O)(=O)c3ccc(Cl)cc3)ccc2O[C@@H]1CN(C)S(=O)(=O)c1ccc(Cl)cc1	0.23	84*
O=C(NC1CC1)c1ccccc1SCc1ccc(F)cc1	/	-3
C[C@@H]1CN([C@@H](C)CO)C(=O)Cc2cc(NS(=O)(=O)c3ccccc3)ccc2O[C@@H]1CN(C)S(=O)(=O)c1ccc(F)cc1	0.069	14
COC(=O)c1ccccc1NC(=O)c1c(C)nn(-c2ccccc2)c1-n1cccc1	/	126*
O=C(Cc1ccc(Oc2ccccc2)cc1)c1ccccc1	/	3
C[C@H]1CN([C@@H](C)CO)C(=O)Cc2cc(NS(=O)(=O)c3cn(C)cn3)ccc2O[C@H]1CN(C)S(=O)(=O)c1cn(C)cn1	-0.11	-5
O=C(CN1C(=O)/C(=C/c2ccccc2)SC1=S)NC1CCCC1	/	-9
CCOC(=O)c1cnc2ccc(OCC)cc2c1NCCCN1CCOCC1	/	52
COc1ccc(S(=O)(=O)N2CCOCC2)cc1C(=O)Nc1ccc(S(=O)(=O)C(F)F)cc1	/	11
COc1ccccc1N1CCN(C(=O)CN(c2ccccc2OC)S(C)(=O)=O)CC1	/	8
Cc1ccc(Cl)cc1N1CCN(C(=O)CCN2C(=O)COc3ccccc32)CC1	/	9
COc1ccccc1CN(C)C[C@H]1OCc2cnnn2CCCC(=O)N([C@H](C)CO)C[C@H]1C	-0.25	113*
SMILES	YB-1 expr inh	ROS inducer
COc1ccc(-n2c(C)nnc2SCC(=O)Nc2cccc(C(F)(F)F)c2)cc1	/	2
NC(=O)c1ccc(C(=O)c2ccccc2)cc1	/	-10
C[C@@H]1CCCCO[C@@H](CN(C)C(=O)Nc2ccc(C(F)(F)F)cc2)[C@@H](C)CN([C@H](C)CO)C(=O)c2cc(NS(=O)(=O)c3ccccc3)ccc2O1	-0.21	102*
O=S(=O)(Nc1ccc(-c2nc3cccnc3s2)cc1)c1ccccc1	/	1
O=C(Nc1cc(Cl)ccc1Cl)c1cc(S(=O)(=O)NC2CCCC2)ccc1F	/	27
O=C(c1nn2c(C(F)(F)F)cc(-c3ccccc3)nc2c1Br)N1CCN2CCCC2C1 (stereo not drawn)	/	19
COc1ccc(-c2c(C)nn3c(N4CCC(C)CC4)cc(C)nc23)cc1OC	/	93*
COc1ccc(-c2cc(C(F)F)n3ncc(C(=O)Nc4cccc(S(=O)(=O)N5CCOCC5)c4)c3n2)cc1	/	133*
C[C@@H]1CCCCO[C@H](CN(C)CC2CCCCC2)[C@@H](C)CN([C@H](C)CO)C(=O)c2cc(NC(=O)c3ccncc3)ccc2O1	6.4*	0
